The experiment is described as follows: chemical genetic growth profiling, strain panel (AID 1159580).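 Also: tested at 20 µM; growth read once vehicle control cultures reached saturation at 30 °C; 1 = growth at the plate median or of vehicle wells; lower values mean less growth of the strain.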 The note with it: S. cerevisiae deletion strains, growth OD.
Setting [1] is: locus YAL013W, strain DEP1, stronger effect = lower value.
The mark [2] stands for this setting: locus YDR150W, strain NUM1, stronger effect = lower value.

Consider two molecules from PubChem BioAssay AID1159580 (chemical genetic matrix, 2015).

Among all 5,500 compounds or so, about 2,000 (36%) were called active. Another 18% or so got no clear call; they are omitted. Some of the results follow. Unmarked numbers belong to inactive results. Rule as the data show it: active = normalized growth mostly below about 0.91 (no sharp cut-off); inconclusive = no clear call, values can overlap the other calls; inactive = mostly above about 0.92.

Turning to `CCOC(=O)C1C(=O)C=C(c2cccs2)CC1c1ccc(OC)c(OC)c1Cl` (stereo unspecified), the normalized growth reads like this: under setting [1], 0.988; (locus YBR229C, strain ROT2, stronger effect = lower value) 0.991; (locus YDL101C, strain DUN1, stronger effect = lower value) 0.995; (locus YDL134C, strain PPH21, stronger effect = lower value) 0.989; under setting [2], 0.968; (locus YEL061C, strain CIN8, stronger effect = lower value) 1.01. Moreover, the normalized growth by setting is: (locus YGR078C, strain PAC10, stronger effect = lower value) 0.979; (locus YHR030C, strain SLT2, stronger effect = lower value) 0.874; (locus YHR087W, strain rtc3, stronger effect = lower value) 0.998; (locus YJR043C, strain POL32, stronger effect = lower value) 0.983; (locus YJR075W, strain HOC1, stronger effect = lower value) 0.974; (locus YLR039C, strain RIC1, stronger effect = lower value) 0.863. For the same molecule, the normalized growth is, setting by setting: (locus YLR058C, strain SHM2 (second series), stronger effect = lower value) 0.992; (locus YLR085C, strain ARP6, stronger effect = lower value) 1; (locus YLR262C, strain YPT6, stronger effect = lower value) 0.796 (active); (locus YML094W, strain GIM5, stronger effect = lower value) 1.03; (locus YMR219W, strain ESC1, stronger effect = lower value) 0.993; (locus YMR263W, strain SAP30, stronger effect = lower value) 1.01. Moreover, the normalized growth is, setting by setting: (locus YNL153C, strain GIM3, stronger effect = lower value) 0.988; (locus YNL298W, strain CLA4 (second series), stronger effect = lower value) 0.976; (locus YNL322C, strain KRE1, stronger effect = lower value) 0.993; (locus YNR030W, strain Alg12, stronger effect = lower value) 0.968; (locus YOL006C, strain TOP1, stronger effect = lower value) 0.895; (locus YPL055C, strain LGE1, stronger effect = lower value) 1.04. The normalized growth (locus YPL241C, strain CIN2, stronger effect = lower value) is 1.01 and the normalized growth (locus YPR135W, strain CTF4, stronger effect = lower value) is 0.843.

On to `Cc1cc(N)c2ccccc2[n+]1CCCCCCCCCCCCCC[n+]1c(C)cc(N)c2ccccc21`, for which the normalized growth runs as follows: under setting [1], 0.365 (active); (locus YAL040C, strain CLN3, stronger effect = lower value) 0.0844 (active); (locus YCL061C, strain MRC1 (second series), stronger effect = lower value) 0.0514 (active); under setting [2], 0.0556 (active); (locus YDR363W, strain ESC2, stronger effect = lower value) 0.0835 (active); (locus YER002W, strain NOP16, stronger effect = lower value) 0.0687 (active). Besides, the normalized growth was 0.0676 (active) (locus YNL175C, strain NOP13, stronger effect = lower value); 0.0663 (active) (locus YNL197C, strain WHI3, stronger effect = lower value); 0.068 (active) (locus YNL224C, strain SQS1, stronger effect = lower value); 0.0774 (active) (locus YOR083W, strain WHI5 (second series), stronger effect = lower value).
